PubChem BioAssay (NCI)
Compounds without any hit were thinned out: in the full panel of roughly 83,000, 20% have a hit.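 For each line, cells grew in 96-well plates with the test compound present at a single concentration for 48 hours.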 A number with no mark means an inactive call. Active and inactive are the calls of the source. The calls were made as follows: active = growth percent below 10; inactive = the rest.

What was measured:
Assay in all cases: NCI-60 one-dose screen, 48 h (100 = growth as untreated, 0 = no growth, -100 = all killed)
Settings in all cases: 10 µM unless noted
[1] = system: T-47D breast
[2] = system: MDA-MB-435 melanoma
[3] = system: SW-620 colon
[4] = system: MCF7 breast
[5] = system: HCT-116 colon
[6] = system: HCC-2998 colon
[7] = system: KM12 colon

| Compound | growth [1] | growth [2] | growth [3] | growth [4] | growth [5] | growth [6] | growth [7] |
| --- | --- | --- | --- | --- | --- | --- | --- |
| CC(C)CCSC1=CC(=O)c2ccccc2C1=O | -41.4% (active) | 63.8% | -16.7% (active) | 42.5% | -100% (active) | 100% | 92.1% |
| CC1Cc2c(Cl)ncnc2N(C)c2ccccc21 (stereo not given) | 42.5% | 14.9% | 14% | 14.1% | 12.9% | 34.5% | 11.3% |
| Cc1cc(C)c(O)c(CNCCCNCc2cc(C)cc(C)c2O)c1 | 67.3% | 2.52% (active) | 71.8% | 38.2% | 51.6% | -51.4% (active) | 61.3% |
| OC(c1ccc(Cl)cc1)(c1ccc(Cl)cc1)C(O)(c1ccc(Cl)cc1)c1ccc(Cl)cc1 | 32.9% | 29.3% | 44.4% | 49.7% | 7.19% (active) | 48.6% | 24.2% |
| Nc1nc(N)c2c(n1)NC(c1ccc(F)cc1)C1CCc3ccccc3C1=N2 (stereo not given) | 49.7% | 54.4% | 67.3% | 26.9% | 31.9% | 71.2% | 50.1% |
| Cc1ccc(S(=O)(=O)N/N=C2\CC3CCC2(C)C3(C)C)cc1 (stereo not given) | 105% | 103% | 99.3% | 90.3% | 104% | 748% | 95.4% |
| Oc1cc(Nc2ccnc3cc(Cl)ccc23)c2ncccc2c1 | 52.1% | 70% | 66.6% | 61% | 69.3% | 112% | 87.6% |
| COC(=O)[C@H](CC(C)C)NC(=O)NC(=O)NC(=O)CI | 17.3% | 72.7% | -51.5% (active) | 33.2% | 50% | 91.9% | 94.1% |
| C[C@@H](NC(=O)[C@@H](CC(=O)N1CCC(N2CCCCC2)CC1)N1C(=O)[C@@H](N2C(=O)OC[C@@H]2c2ccccc2)[C@H]1/C=C/c1cccc(Cl)c1)c1ccccc1 | 29.9% | 1.09% (active) | 66.3% | 20.8% | 53.7% | 28.5% | 71.3% |
| Cc1ccc(N)c(O)c1 | 94.1% | 102% | 92.2% | 83.5% | 85.2% | -4.78% (active) | 99.5% |
| COc1ccc2c(c1)C(C)Cc1c(Cl)ncnc1N2C (stereo not given) | 4.2% (active) | -25.2% (active) | 3.63% (active) | 1.16% (active) | 7.03% (active) | 22.3% | 4.12% (active) |
| CCOc1ccc2sc(NS(=O)(=O)c3ccc(N)cc3)nc2c1 | 122% | 107% | 115% | 97.4% | 110% | 107% | 105% |
| O=C(NCc1ccc(Cn2c(=O)sn(-c3ccccc3)c2=O)cc1)OCc1ccc2c(Br)cc(Br)c(O)c2n1 | -49.8% (active) | -77.6% (active) | -50.2% (active) | -29% (active) | -71.8% (active) | -80% (active) | -61.8% (active) |
| O=C1COCCN1c1ccc(NCc2cn(Cc3ccc(F)cc3)c3ccccc23)cc1 | -19.8% (active) | 99.1% | 28.1% | 4.76% (active) | 6.21% (active) | 81.9% | 98.6% |
| COc1ccc(NC(=O)Nc2ccc(-c3cccnc3)cc2N2CCC(CO)CC2)cc1 | 68.8% | 26% | 65.2% | 31.8% | 12.5% | 42% | 38.8% |
| O=C(NCCCCCCCNC(=O)OCc1ccc2c(Cl)cc(Cl)c(O)c2n1)OCc1ccc2c(Cl)cc(Cl)c(O)c2n1 | -62.5% (active) | -86.4% (active) | -67.3% (active) | -30.2% (active) | -70% (active) | -75.8% (active) | -82.4% (active) |
| CSc1nc2sc3cc(Cl)c(Cl)cc3n2c(=N)c1C#N | 89.4% | 97.7% | 98.1% | 60.5% | 100% | 106% | 98.9% |
| Cn1ncc2c(Nc3ccc(O)cc3)nc(Cl)nc21 | 106% | 102% | 118% | 94% | 108% | 105% | 106% |
| O=C(Nc1cc(-c2cccnc2)nc(NCCCN2CCOCC2)n1)c1cc(Br)cc(C(F)(F)F)c1 | 46.4% | 9.55% (active) | 75.4% | 38.6% | 35.7% | 37.8% | 80% |
| Cc1ccc2c(c1)C(C)Cc1c(Cl)ncnc1N2C (stereo not given) | 51.8% | 6.38% (active) | 16.6% | 13.5% | 12.9% | 20.5% | 9.89% (active) |
| CCCC(NC(=O)OCc1ccccc1)C(=O)O (stereo not given) | 99.6% | 109% | 97.9% | 96% | 98.1% |  | 109% |
| O=C(NCCCNC(=O)OCc1ccc2c(Br)cc(Br)c(O)c2n1)OCc1ccc2c(Br)cc(Br)c(O)c2n1 | -58.2% (active) | -71.2% (active) | -44.7% (active) | -28.1% (active) | -66% (active) | -42.5% (active) | 7.57% (active) |
| O=C(Nc1ccc(Nc2ccncc2)cc1)c1ccc([N+](=O)[O-])cc1 | 29.7% | 79.5% | 30.5% | 51.6% | 27.3% | 66.7% | 79.5% |
